Assay results as given in PubChem BioAssay (NCI).
About 83,000 compounds went through this panel and 20% of them were active in at least one assay; those are over-represented in the sample as a whole.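 Growth was measured after 48 h exposure to one concentration of compound in 96-well plates. Values under 10 count as active.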 The source made the active and inactive calls.

What follows are compounds tested on HL-60(TB) leukemia (assay: NCI-60 one-dose screen, 48 h (100 = growth as untreated, 0 = no growth, -100 = all killed)). Settings: 10 µM unless noted.

| Compound | growth |
| --- | --- |
| O=S(=O)(NCCNc1nccc(-c2c(-c3cccc(F)c3)nc3sccn23)n1)c1ccc(Br)cc1 | 90.5% (inactive) |
| C=C(C)[C@@H]1CC[C@]2(C)[C@H](CC[C@@H]3[C@@H]([C@@](C)(O)CCC=C(C)C)CC[C@]32C)[C@@]1(C)CCC(=O)O | -24.1% [100 µM] (active) |
| O=CN1N=C(c2cccc(Nc3ccnc4cc(Cl)ccc34)c2)CC1c1ccccc1 (stereo not drawn) | -1.22% (active) |
| CCCCCCCCCCCC[n+]1c(C)cc(N)c2ccccc21 | -44.4% (active) |
| Cc1[nH]c(C(=O)Nc2ccccc2OC2CCNCC2)c(Cl)c1Cl | -57.1% (active) |
| CCCCCCCCCC(=O)Oc1ccc(/C(=C(/C)Cc2cccc(OC)c2)c2ccc(OCCN(C)C)cc2)cc1 | 112% (inactive) |
| Nc1ccc(Oc2ccccc2)c(Cl)c1 | 119% (inactive) |
| O=C(NC(=S)Nc1ccc(Cl)cc1)c1ccccc1 | 60.5% (inactive) |
| CC[C@@]1(OC(=O)CN(C)C)C(=O)OCc2c1cc1n(c2=O)Cc2cc3c(N)cccc3nc2-1 | -2.25% (active) |
| CCn1cc(C(=O)O)c(=O)c2cc(F)c(N3CCN(S(=O)(=O)c4cccc5ccccc45)CC3)cc21 | -46.2% (active) |
| CN1Cc2c(cc(CN3CCCCC3)n2C)C(c2ccc(Br)cc2)C1 (stereo not drawn) | 83.8% (inactive) |
| CCCN1CC(c2ccc(OC)c(OC)c2)=C(c2cn(C(=O)OCC)c3ccccc23)C1=O | 33.2% (inactive) |
| CCCCOc1ncnc2nc[nH]c12 | 99.4% (inactive) |
| COc1ccc(C(c2cc(OC)c(OC)c(OC)c2)n2ccnc2)cc1O (stereo not drawn) | -35.9% (active) |
| C/C=C(/C(=O)NC(N)=O)C(C)C | 91% (inactive) |
| O=C(CSc1nc2ccc([N+](=O)[O-])cc2[nH]1)Nc1ccc([N+](=O)[O-])cc1 | 12.7% (inactive) |
| O=C(Nc1ccc(NCCN2CCOCC2)nc1)c1ccc([N+](=O)[O-])cc1 | 127% (inactive) |
| COc1ccc(C(=O)c2cc3c(N)c(C(=O)Nc4cccc(Br)c4C)sc3nc2C)cc1 | -58.7% (active) |
| CC(C)OC(=O)c1cc(NC(=S)OC(C)C)ccc1Cl | 86.2% (inactive) |
| COc1cc(OC)cc(C(=O)Nc2cc(-c3cccnc3)nc(NCCCN3CCOCC3)n2)c1 | 86.5% (inactive) |
| CCCc1cc(=O)oc2c3c(c4c(c12)OC(C)(C)C=C4)O[C@@H](C)[C@H](C)C3=O | 48.3% (inactive) |
| Cc1ccc(OCC(=O)Nc2ccc(Oc3ccccc3)cc2)c([N+](=O)[O-])n1 | 69% (inactive) |
| O=C(/C=C/c1ccc([N+](=O)[O-])cc1)c1cccc(Nc2nc(Nc3ccccc3)nc(Nc3ccccc3)n2)c1 | 85.1% (inactive) |
